# Shown are actives, neighbours in structure and some others; about 1.5% of the full set was active somewhere.
# IDE act = activators of human insulin-degrading enzyme in cells. HEK cells, FAbeta-B cleavage, fluorescence polarization; 0% vehicle, 100% cell-free pure enzyme wells. hit rate 0.073% among 340,000. activation, % at 5.96 µM. P14735;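 active means activation above the mean of all tested compounds plus 3 SD, set per screening campaign, cut at about 17% in these data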
# Target sequence (P14735 whole entry, looked up): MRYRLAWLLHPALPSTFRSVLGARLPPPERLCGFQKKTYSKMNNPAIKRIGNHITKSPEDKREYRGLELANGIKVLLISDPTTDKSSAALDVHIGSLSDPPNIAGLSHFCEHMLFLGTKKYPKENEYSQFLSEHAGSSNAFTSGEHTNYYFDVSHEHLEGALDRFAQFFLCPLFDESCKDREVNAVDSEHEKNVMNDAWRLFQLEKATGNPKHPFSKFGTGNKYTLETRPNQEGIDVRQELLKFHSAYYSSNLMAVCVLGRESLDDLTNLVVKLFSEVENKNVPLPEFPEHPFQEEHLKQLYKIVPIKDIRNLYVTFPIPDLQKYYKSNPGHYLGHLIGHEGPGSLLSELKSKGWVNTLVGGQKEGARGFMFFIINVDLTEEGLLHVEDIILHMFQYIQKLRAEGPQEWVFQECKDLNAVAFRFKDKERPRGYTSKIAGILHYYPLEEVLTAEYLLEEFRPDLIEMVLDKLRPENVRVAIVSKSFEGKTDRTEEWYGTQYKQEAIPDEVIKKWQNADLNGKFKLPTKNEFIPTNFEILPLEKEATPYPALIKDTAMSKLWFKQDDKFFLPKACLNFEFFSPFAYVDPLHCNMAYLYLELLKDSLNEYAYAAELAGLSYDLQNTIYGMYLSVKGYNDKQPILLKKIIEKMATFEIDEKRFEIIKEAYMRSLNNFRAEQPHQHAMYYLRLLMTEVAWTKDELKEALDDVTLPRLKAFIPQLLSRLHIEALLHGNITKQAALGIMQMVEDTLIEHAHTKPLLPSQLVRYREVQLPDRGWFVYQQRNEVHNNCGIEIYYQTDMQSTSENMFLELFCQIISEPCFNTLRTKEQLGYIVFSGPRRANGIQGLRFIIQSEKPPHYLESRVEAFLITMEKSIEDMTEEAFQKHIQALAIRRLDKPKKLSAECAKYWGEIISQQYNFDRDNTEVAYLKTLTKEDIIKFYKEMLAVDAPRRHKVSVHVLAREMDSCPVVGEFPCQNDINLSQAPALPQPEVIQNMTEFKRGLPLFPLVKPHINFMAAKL
# cardiac RTF act = cardiac RTF calcium sensitization | activation, % at 7.2 µM | IANBD-labeled TnC RTF fluorescence at EC20 calcium; 0% EC20 calcium, 100% full calcium | hit rate 0.24% among 340,000 | AID 493008 | P19429+P45379;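 active means activation above the mean over all tested compounds plus 3 SD, cut at about 30% in these data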;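 further: rise in fluorescence read as greater calcium sensitivity of cardiac thin filaments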
# Cardiac RTF inh = cardiac RTF calcium desensitization; P19429+P45379; IANBD-labeled cardiac RTF, Ca2+ fluorescence; inhibition, % at 7.15 µM; hit rate 0.12% among 340,000; AID 493244;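 active means inhibition above the mean inhibition of all tested compounds plus 3 SD, cut at about 17% in these data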;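 further: assay run at fixed EC70 calcium of 1.6 mM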
# CRFBP-R2 agonist = CRF-BP/CRF-R2 complex agonism; AID 588473; activation, % at 13.2 µM; hit rate 0.46% among 350,000; HEK293 CRF-R2/CRF-BP, calcium dye fluorescence (FLIPR); percent of saturating CRF peptide response;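 active means activation of at least 50%, plus an integration ratio under a set limit after plate pattern correction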;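 further: plate controls were neutral control wells without compound for no effect and CRF at EC100 for full effect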
# TPT1 inhibitor = C. albicans TPT1 enzyme inhibition | recombinant caTPT1, FP RNA substrate dephosphorylation | inhibition, % at 5 µM | hit rate 0.81% among 300,000 | AID 1962;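 active means inhibition above the mean of all tested compounds plus 3 SD, set per screening campaign, cut at about 24% in these data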;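 further: plate controls were DMSO alone for no effect and ferristatin control at 100 nM for full effect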
# IDE inh = inhibits human insulin-degrading enzyme in HEK cells; P14735; FAbetaB cleavage, fluorescence polarization; inhibition, % at 5.59 µM; hit rate 0.41% among 320,000; AID 434962;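 active means percent inhibition above the average of all tested compounds plus 3 SD, set per screening campaign, cut at about 16% in these data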;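 further: IDE supplied by intact live HEK cells; FP after avidin binding of uncleaved biotin substrate so inhibition keeps polarization high; 0% = DMSO wells and 100% = 60 µM reference IDE inhibitor Ii1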
# The depositor's hits bear a star; i = inactive; · = no result given.
SMILES,IDE act,cardiac RTF act,Cardiac RTF inh,CRFBP-R2 agonist,TPT1 inhibitor,IDE inh
O=C(NNC(=S)NC(=O)c1sc2ccccc2c1Cl)c1ccc(Cl)cc1,-14,-3,5,210*,-1,3
COc1ccc2ccccc2c1C(O)c1nccn1C (stereo not given),21*,84*,-129,104*,-61,0
CCOC(=O)c1sc(-c2ccc(C(F)(F)F)cc2)nc1O,-4,0,-5,58*,-20,4
Cc1sc2c3ccsc3ccc2[n+]1C,-16,-1,-5,-1,0,9
CC1=NN(c2ccccc2)C(=O)/C1=C/C=C/c1ccccc1,-4,3,2,-3,-5,2
O=C(N/N=C/c1cc(Br)ccc1O)c1ccncc1,0,7,5,6,12,4
N#Cc1ccsc1NC(=O)c1ccc(Cl)c([N+](=O)[O-])c1,1,1,-4,67*,11,-3
CC(=O)Nc1cc2ccccc2oc1=O,2,2,-22,2,-1,2
N#CC1=C(N)SC(N)=C(C#N)C1c1ccoc1,·,·,·,·,32*,15
CCN(C[C@H]1N[C@@](Cc2ccccc2)(C(=O)OC)[C@H]2C(=O)N(Cc3ccccc3)C(=O)[C@@H]12)C(=O)C1CCCCC1,1,-6,-3,110*,·,3
N=c1c2ccccc2nnn1-c1cccc(C(F)(F)F)c1,-2,7,-5,-3,1,0
COc1ccc(Cn2c(SCc3ccccc3C)nc3cc(OC)c(OC)cc3c2=N)cc1,22*,-6,11,·,2,6
Cc1occc1C(=O)Nc1nnc(C(F)(F)F)s1,8,-1,-2,28,2,4
Cc1cc2nc3c(=O)n(CCc4ccccc4)c(=O)[nH]c3nc2cc1N,-22,516*,i,152*,-35,13
CCCOc1ccc(C(=O)NNC(=S)NC(=O)c2cccs2)cc1,-4,2,2,113*,1,3
CCCOc1ccc(C(=O)NNC(=S)NC(=O)c2ccco2)cc1,0,0,-1,137*,1,10
COc1ccc(-n2ccc(=O)c(C(=O)O)n2)cc1,2,-7,-6,4,-3,1
CSc1ccccc1OCc1cc(C(=O)N2CCc3[nH]cnc3C2c2ccccn2)no1 (stereo not given),4,-2,-1,-1,0,2
CC(Oc1ccc(Cl)cc1)C(=O)Nc1ccccc1N1CCOCC1 (stereo not given),-1,7,-9,53*,·,0
COc1ccc(OCCNc2cc(N3CCOCC3)ccc2[N+](=O)[O-])cc1,20*,-1,8,-1,0,-8
COc1cccc2c1C(=O)c1c(O)c3c(c(O)c1C2=O)CC(O)(C(C)=O)CC3OC1CC(O)C(O)C(C)O1 (stereo not given),16,223*,-300,96*,·,·
Cc1cc(N2CCCCC2)nc(N)n1,2,3,0,235*,-1,7
CCCCC(=O)NNC(=S)NC(=O)c1ccc(C)cc1,-3,4,-2,135*,-2,4
O=[N+]([O-])c1ccc(/C=N/N/C(=N/c2ccccn2)c2ccccn2)cc1,-2,7,-5,2,-3,2
CCOC(=O)c1ccc(NC(=S)N2CCSC2c2ccc(Br)cc2)cc1 (stereo not given),2,-8,-4,101*,-1,5
SMILES,IDE act,cardiac RTF act,Cardiac RTF inh,CRFBP-R2 agonist,TPT1 inhibitor,IDE inh
COc1ccc(Br)c(C(=O)OCC(=O)NC2CCCCCC2)c1,0,-1,-9,0,·,2
Cn1ncc(N=Cc2c(O)ccc3ccccc23)c1C(=O)Nc1cccc(Cl)c1,-3,43*,-8,50,20,1
Nc1c(C2CCCCC2)c(=O)on1C(=O)c1ccccc1,-1,2,-6,1,·,·
O=C(N=C1SC2CS(=O)(=O)CC2N1c1ccc(Cl)c(Cl)c1)C1CCCO1 (stereo not given),3,10,3,3,-1,4
Cc1ccc(S(=O)(=O)NC(C(=O)O)c2ccccc2)cc1 (stereo not given),0,-1,-7,133*,-8,2
COc1ccccc1C(=O)NCCN1CCCC1,·,·,·,1,·,·
CCCCCCc1cc2cc(C(=O)Nc3ccc(OC)cc3)c(=O)oc2cc1O,4,-2,0,27,1,5
Cn1cc([N+](=O)[O-])c(C(=O)NCC(=O)O)n1,8,4,2,0,0,-1
N#CC1=C(N)C2=C(N3CCCCC3)CCCC2C1(C#N)C#N (stereo not given),-4,5,-2,4,-3,2
O=C(NC(C(=O)N/N=C/c1ccccc1)c1n[nH]c(=O)c2ccccc12)c1ccccc1 (stereo not given),3,-1,-8,98*,2,2
CCCCCCCNC(=O)C1(CC2CC(c3cccc(Br)c3)=NO2)CCNCC1 (stereo not given),19*,-2,-5,15,-1,-3
COc1ccc(-c2nnc3ccc(SCC(=O)Nc4nccs4)nn23)cc1OC,-1,4,-15,0,-3,5
COc1ccc(CN(C(=O)c2nsc(Cl)c2Cl)C(C(=O)NC2CCCC2)c2ccc(OC)cc2)cc1 (stereo not given),-4,-9,-20,53*,3,1
CCCCn1c(N)c(N(CC(C)C)C(=O)C2CCN(S(=O)(=O)c3ccc(C)cc3)CC2)c(=O)[nH]c1=O,0,-20,3,0,-2,0
CCOC(=O)N1CCc2c(sc3ncn(Cc4ccc(F)cc4)c(=O)c23)C1,3,-3,-7,4,6,-3
CC(C)c1cc(-c2cc(C(=O)NCc3ccccc3)on2)nc(NCC2CC2)n1,2,-1,9,96*,2,-2

# Screening data as filed in PubChem.
